Assay results as given in ChEMBL document CHEMBL3988442, “University of Dundee, Small-Polar-MMV Screening Library” (2021).

Legend:
[1] = target: T1, Aspartate--tRNA(Asp/Asn) ligase (Mycobacterium tuberculosis (strain ATCC 25618 / H37Rv)) (UniProt P9WFW3); experiment: Assay for Asp RNA synthetase-1 from Mycobacterium tuberculosis; type: functional; parameters: scale not given: direction of the effect not stated beside the values; details: 30 µM; note: in the data most compounds retested in dose-response had high values
T1 sequence (whole entry): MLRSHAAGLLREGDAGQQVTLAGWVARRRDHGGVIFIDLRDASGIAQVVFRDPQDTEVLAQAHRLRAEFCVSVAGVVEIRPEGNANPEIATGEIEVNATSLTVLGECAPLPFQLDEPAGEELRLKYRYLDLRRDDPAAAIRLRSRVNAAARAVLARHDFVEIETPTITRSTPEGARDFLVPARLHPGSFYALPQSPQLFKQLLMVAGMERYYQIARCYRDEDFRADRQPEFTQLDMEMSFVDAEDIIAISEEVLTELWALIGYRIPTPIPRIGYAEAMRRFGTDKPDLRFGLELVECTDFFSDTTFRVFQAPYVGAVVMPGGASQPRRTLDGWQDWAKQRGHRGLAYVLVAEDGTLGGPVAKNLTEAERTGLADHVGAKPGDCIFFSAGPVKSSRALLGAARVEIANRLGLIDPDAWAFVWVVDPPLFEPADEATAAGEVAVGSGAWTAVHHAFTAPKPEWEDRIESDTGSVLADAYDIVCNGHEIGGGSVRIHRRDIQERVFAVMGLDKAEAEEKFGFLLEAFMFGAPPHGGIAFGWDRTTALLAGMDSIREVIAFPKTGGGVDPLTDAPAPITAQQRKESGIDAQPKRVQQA

[2] = target: Shiga toxin 2 (Escherichia coli O157:H7) (UniProt P09385+P09386); experiment: E. coli 0.157:H7 Shiga Toxin SOP - stx2 screening assay; type: functional; parameters: scale not given: direction of the effect not stated beside the values; details: 30 µM

Structure (SMILES)	Percent Effect [1] [%]	Percent Effect [2] [%]
COc1ccc(NC(C)=O)c(N2CCN(C(C)=O)CC2)n1	2.32	-15.1
CC(=O)N1CCCN(CC(C)(O)c2cccc(C(F)(F)F)c2)CC1 (stereo not given)	0.301	-32.4
COCCNC(=O)Nc1ccc(-n2cncn2)c(F)c1	-2.66	12.3
Cc1nnc(C(C)N2CCN(Cc3ccc(C#N)cc3)CC2)o1 (stereo not given)	-2.07	20
Cn1c(CC2CCS(=O)(=O)C2)nnc1SCCOc1ccccc1F (stereo not given)	2.75	-10.2
COc1ccc(OCCN(C)C(=O)NC(C)c2nncn2C)cc1 (stereo not given)	-1.96	-14.8
O=C(NCCCO)C1CC(=O)N(c2n[nH]c3cccc(F)c23)C1 (stereo not given)	0.29	-34.7
Cc1nc(C)n(C2CCCN(C(=O)c3ccc(N(C)C)nn3)C2)n1 (stereo not given)	0.605	11.2
CCO[C@@H]1CO[C@@]2(CCCN(C(=O)COc3ccccc3OC)C2)C1	1.03	-25.3
CS(=O)(=O)c1ccc(CNCC2CCN(CCO)CC2)cc1	9.49	-31.9
CCn1nnc2cc(C(=O)N3CCCC3Cn3cc(C)cn3)ccc21 (stereo not given)	-2.54	0.821
CCCc1n[nH]c(C2CN(C(=O)CCCn3cccn3)CCO2)n1 (stereo not given)	-0.947	-21.7
O=C(c1ccc(Cl)o1)N1CCCC(c2cc(C(F)(F)F)[nH]n2)C1 (stereo not given)	3.23	38.7
O=C(NCCc1ccccc1)C1CCC(Cn2cnnn2)CC1 (stereo not given)	-4.3	-20.1
O=C(Cn1cc(C(=O)O)ccc1=O)NCc1ccc(F)c(Cl)c1	3.08	-51.8
CC(CNC(=O)N1CCN(c2cnccn2)CC1)Cc1cccs1 (stereo not given)	0.324	-14.3
Cc1ccc(NC2CCN(C(=O)c3cccn3C)CC2)nn1	-9.26	-60.3
CCCN1CCC(NC(=O)NCCc2nc(CC)c(C)s2)CC1	-5.93	19.2
Cc1noc(C2CCN(Cc3cc(=O)n(C)c(=O)n3C)CC2)n1	-4.37	-1.09
COc1cccc(-n2nnc(C(=O)N3CCN(C)CC3C)c2C)c1 (stereo not given)	-2.92	-48.2
